This passage reports Potency and activity change, negative = cytotoxicity results from PubChem BioAssay (NCATS).

Records with an inconclusive call do not appear. A number with no mark means an inactive call. Active and inactive are the calls of the source. The call rests on the fitted dose curve; in most records, active means well fitted curve in the direction sought with a large enough effect; inconclusive means small, poorly fitted or top-dose-only effect, or another doubt; inactive means no such curve, though single readings can be large; an effect the other way counts as inactive or inconclusive.

One test has as its system MKL-1. Nature of the test: qHTS assay to identify novel small-molecules to repurpose for Merkel cell carcinoma treatment (AID 1296009). Further: nearly all actives have a fitted effect of over 60% in size. To be noted: MCC and control cell lines, CellTiter-Glo viability, 72 h; series mostly up to 46 µM. The procedure, abridged: (§1)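 Viability readout: ATP luminescence (CellTiter-Glo) after 72 hr drug exposure at 37 degree celsius. Dose-response format was 8 points for NPC and 11 points for MIPE; data normalized to in-plate controls.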
In general terms: In qHTS, concentration-response curves come from the screen itself.

For the next test, the system named is UISO. Described as above. To be noted: MCC and control cell lines, CellTiter-Glo viability, 72 h; series mostly up to 46 µM. The procedure, abridged:
as §1

The next test has as its system WaGa. Described as above. To be noted: MCC and control cell lines, CellTiter-Glo viability, 72 h; series mostly up to 46 µM. The procedure, abridged:
as §1
For orientation: Cellular ATP, detected with luciferase, serves as a proxy for viable cell number.

The test system of another test is C33A. Nature of the test: Primary qHTS to identify gynecologic anti-cancer compounds using libraries of approved drugs and bioactive compounds (AID 1345084). Further: nearly all actives have a fitted effect of over 55% in size. To be noted: Gynecologic cancer cell panel viability, ATPlite luminescence, 48 h; series mostly up to 57.5 µM. The procedure, abridged: (§2)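 Cells, 1,000 per well, plated 16 h, then exposed 48 h at 37 C to compounds. Viability by ATPlite luminescence after 15 min at room temperature.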

The next test concerns CASKI. The description is as above. To be noted: Gynecologic cancer cell panel viability, ATPlite luminescence, 48 h; series mostly up to 57.5 µM. The procedure, abridged: as §2
In the next test the test system is Es-2. The test is described as above. To be noted: Gynecologic cancer cell panel viability, ATPlite luminescence, 48 h; series mostly up to 57.5 µM. The procedure, abridged:
as §2

The subject of another test is HeLa. The test is described as above. To be noted: Gynecologic cancer cell panel viability, ATPlite luminescence, 48 h; series mostly up to 57.5 µM. The procedure, abridged: as §2
The subject of another test is Hek293T. The test is described as above. To be noted: Gynecologic cancer cell panel viability, ATPlite luminescence, 48 h, control line for the selectivity index; series mostly up to 57.5 µM. The procedure, abridged: as §2
The subject of another test is JEG-3. The description is as above. To be noted: Gynecologic cancer cell panel viability, ATPlite luminescence, 48 h; series mostly up to 57.5 µM. The procedure, abridged:
as §2

Another test has as its system OV90. The test is described as above. To be noted: Gynecologic cancer cell panel viability, ATPlite luminescence, 48 h; series mostly up to 57.5 µM. The procedure, abridged: as §2
The test system of a further test is PA-1. The test is described as above. To be noted: Gynecologic cancer cell panel viability, ATPlite luminescence, 48 h; series mostly up to 57.5 µM. The procedure, abridged: as §2
A further test concerns SKOV3. The test is described as above. To be noted: Gynecologic cancer cell panel viability, ATPlite luminescence, 48 h; series mostly up to 57.5 µM. The procedure, abridged: as §2
In the next test the test system is Tov-21-G. Described as above. To be noted: Gynecologic cancer cell panel viability, ATPlite luminescence, 48 h; series mostly up to 57.5 µM. The procedure, abridged: as §2
The subject of another test is Tov112D. The description is as above. To be noted: Gynecologic cancer cell panel viability, ATPlite luminescence, 48 h; series mostly up to 57.5 µM. The procedure, abridged:
as §2

The subject of another test is NIH3T3. Nature of the test: qHTS assay to identify novel small-molecules to repurpose for Merkel cell carcinoma treatment (AID 1296009). Further: nearly all actives have a fitted effect of over 60% in size. To be noted: MCC and control cell lines, CellTiter-Glo viability, 72 h; series mostly up to 44.8 µM. The procedure, abridged: as §1
The subject of the next test is MKL-2. The test is described as above. To be noted: MCC and control cell lines, CellTiter-Glo viability, 72 h; series mostly up to 46 µM. The procedure, abridged:
as §1
On the % scale 0 is the no-effect control and ±100 the full control effect; potency means the concentration at half of the fitted maximal effect.

Consider `CC(=O)NCCC(=O)N[C@@H](CCC(N)=O)C(=O)N[C@@H](CO)C(=O)N[C@@H](CCC(N)=O)C(=O)N[C@@H](CCC(N)=O)C(=O)N[C@H](C(=O)N[C@@H](Cc1ccccc1)C(=O)N[C@]1(C)CCCCCCC=CCCC[C@@](C)(C(=O)N[C@@H](CCC(N)=O)C(=O)N[C@@H](CC(N)=O)C(N)=O)NC(=O)[C@H](CC(C)C)NC(=O)[C@H](CC(C)C)NC(=O)[C@@H](CCCNC(=N)N)NC(=O)[C@H](Cc2c[nH]c3ccccc23)NC(=O)[C@H](CC(C)C)NC(=O)[C@H](CC(N)=O)NC1=O)[C@H](C)O`, for which the Potency entry in the test with MKL-1, in the test on UISO and in the test on WaGa was “inactive” throughout.

Regarding `O=C(c1ccc(F)c(F)c1Nc1ccc(I)cc1F)N1CC(O)([C@H]2CCCCN2)C1`, the Potency entry in the test with MKL-1, with UISO and in the test on WaGa was “inactive” each time.

As for `CNC(=O)c1ccc2c(C(=Nc3cccc(CN(C)C)c3)c3ccccc3)c(O)[nH]c2c1`, the Potency entry in the test on MKL-1, in the test on UISO, in the test with WaGa, in the test with C33A, in the test with CASKI and in the test on Es-2 was “inactive” throughout. Moreover, the Potency result in the test on HeLa, with Hek293T, with JEG-3, in the test with OV90, in the test with PA-1 and in the test on SKOV3 was “inactive” each time. Besides, the Potency entry in the test with Tov-21-G and in the test with Tov112D was “inactive” in each case.

As for `N=C1SC(=Cc2ccc(-c3ccc4c(c3)C(=O)NC4=O)o2)C(=O)N1c1ccc(Br)cc1`, the Potency result in the test with MKL-1, with UISO and with WaGa was “inactive” each time.

For the compound `CN(C)N=Nc1nc[nH]c1C(N)=O`, the Potency entry in the test on MKL-1 and with UISO was “inactive” in each case.

Regarding `NC(N)=Nc1nc(CSCCC(N)=NS(N)(=O)=O)cs1`, the Potency entry in the test on MKL-1, with NIH3T3 and in the test on UISO was “inactive” throughout.

As to `NC1(C(=O)N[C@@H](CCO)c2ccc(Cl)cc2)CCN(c2ncnc3[nH]ccc23)CC1`, the Potency result with MKL-1, with NIH3T3, in the test on Es-2, with HeLa, in the test with OV90 and in the test with Tov112D was “inactive” in each case. Further, the Potency was 2.51 µM (active) in the test on C33A and 0.794 µM (active) in the test on Tov-21-G.

Consider `CO[C@H]1O[C@@H]2O[C@@]3(C)CC[C@@H]4[C@@H](C)CC[C@@H]([C@H]1C)[C@@]24OO3`, for which the Potency result in the test with MKL-1 and in the test with NIH3T3 was “inactive” throughout. Also, in the test on WaGa, the Potency is 20.9 µM (active).

As to `COc1cc([C@H]2Oc3cc([C@H]4Oc5cc(O)cc(O)c5C(=O)[C@H]4O)ccc3O[C@H]2CO)ccc1O`, the Potency result with MKL-1, in the test with UISO and with WaGa was “inactive” throughout.

On to `CNc1nc(-c2ccc3c(N)n[nH]c3c2)cc(N2C[C@@H](C(=O)NC3CCCCC3)CC[C@@H]2C)n1`, for which the Potency result with MKL-1, in the test with UISO and with WaGa was “inactive” in each case.

Consider `CCCC1OC2C[C@@H]3[C@H]4CCC5=CC(=O)C=C[C@]5(C)[C@H]4C(O)C[C@]3(C)[C@]2(C(=O)CO)O1` (stereo not given in full), for which the Potency result with MKL-1, in the test with UISO and in the test with WaGa was “inactive” in each case.

Turning to `C[C@]12CC[C@@H]3c4ccc(O)cc4CC[C@H]3[C@H]1[C@@H](O)[C@@H](O)[C@H]2O`, the Potency entry in the test with MKL-1, with NIH3T3, in the test on UISO and in the test with WaGa was “inactive” each time.

For the compound `CCC(=O)NCC[C@@H]1CCc2ccc3c(c21)CCO3`, the Potency result with MKL-1, in the test on NIH3T3, with UISO and in the test with WaGa was “inactive” throughout.

Consider `CC(=O)O[C@]1(C(C)=O)CC[C@H]2[C@@H]3C=C(Cl)C4=CC(=O)[C@@H]5C[C@H]5[C@]4(C)[C@@H]3CC[C@@]21C`, for which the Potency result in the test on MKL-1, in the test on NIH3T3 and in the test with WaGa was “inactive” each time.

Regarding `CCN1CCC(n2cc(CNc3cc(Cl)c4ncc(C#N)c(Nc5ccc(F)c(Cl)c5)c4c3)nn2)CC1`, the Potency result in the test on MKL-1, in the test with NIH3T3, in the test on WaGa, with C33A, in the test with CASKI and in the test on Es-2 was “inactive” each time. In addition, the Potency result in the test on HeLa, with Hek293T, in the test with JEG-3, in the test on OV90, in the test with PA-1 and with Tov-21-G was “inactive” in each case. Also, the Potency entry in the test on Tov112D was “inactive”.

`C[C@@H](O)[C@H]1C(=O)N2C(C(=O)OCOC(=O)C(C)(C)C)=C(SC3CN(C4=NCCS4)C3)[C@H](C)[C@H]12`: the Potency result with MKL-1, with NIH3T3, with UISO and in the test on WaGa was “inactive” each time.

As to `CCNC(=O)CCCC=CC[C@@H]1[C@H](C=CC(O)CCc2ccccc2)[C@@H](O)C[C@@H]1O` (stereo not given in full), the Potency entry in the test with MKL-1, with UISO and with WaGa was “inactive” throughout.

Regarding `O=C(CO)N1CCC(c2[nH]nc(-c3ccc(Cl)cc3)c2-c2ccncn2)CC1`, the Potency result in the test with MKL-1, in the test with MKL-2, with C33A, in the test with CASKI, with Es-2 and in the test with HeLa was “inactive” in each case. The Potency result in the test on Hek293T, in the test with JEG-3, in the test with OV90, in the test with PA-1, with SKOV3 and in the test with Tov-21-G was “inactive” each time. Also, in the test on Tov112D, the Potency entry was “inactive”.

`COc1cc(CNC(=O)CCCCC=CC(C)C)ccc1O`: the Potency result in the test on MKL-1 and with WaGa was “inactive” in each case.

`Cc1cccc(Nc2nc(N[C@@H]3CCCC[C@H]3N)ncc2C(N)=O)c1`: the Potency result in the test on MKL-2, in the test on UISO and with WaGa was “inactive” throughout.

Turning to `CO[C@H]1/C=C\O[C@@]2(C)Oc3c(C)c(O)c4c(O)c(c5c(nc6cc(C)ccn65)c4c3C2=O)NC(=O)C(C)=CC=C[C@H](C)[C@H](O)[C@@H](C)[C@@H](O)[C@@H](C)[C@H](OC(C)=O)[C@H]1C`, the Potency entry in the test on MKL-2 and in the test on UISO was “inactive” each time.

As for `NC[C@H]1O[C@H](O[C@@H]2[C@@H](O)[C@@H](O[C@H]3O[C@H](CO)[C@@H](O)[C@H](N)[C@@H]3O)[C@H](N)C[C@@H]2N)[C@H](O)[C@@H](O)[C@H]1O`, the Potency entry with MKL-2, in the test with UISO and with WaGa was “inactive” each time.

For the compound `CCC(=O)N1CCN(c2ccc(-n3c(=O)ccc4cnc5ccc(-c6cnc7ccccc7c6)cc5c43)cc2C(F)(F)F)CC1`, the Potency entry with MKL-2 and in the test with WaGa was “inactive” throughout. Besides, the Potency is 0.0469 µM (active) with UISO; 0.141 µM (active) with Es-2; 0.1 µM (active) in the test with Hek293T; 0.126 µM (active) in the test on PA-1; 0.0794 µM (active) in the test on Tov-21-G. Further, the activity change, negative = cytotoxicity in the test on JEG-3 is -16.3% [at 11.6 µM].

For `O=C(NC[C@H](O)CO)c1ccncc1Nc1ccc(I)cc1F`, the Potency in the test on MKL-2 was 6.62 µM (active). Moreover, the Potency result with UISO and in the test on WaGa was “inactive” in each case.

With `COc1cc2nccc(Oc3ccc(NC(=O)Nc4ccc(F)cc4F)c(F)c3)c2cc1OC`, the Potency entry in the test with MKL-2, in the test with UISO and in the test on WaGa was “inactive” each time.

In the case of `Cc1ccc(S(=O)(=O)OCC(=O)Nc2ccc(C(=O)O)c(O)c2)cc1`, the Potency entry in the test with MKL-2 and in the test with UISO was “inactive” throughout.

Turning to `CC(C)CNc1ccnc(NCc2csc(-c3ccccc3)n2)n1`, the Potency with MKL-2 was 16.6 µM (active); with UISO it was 13.2 µM (active); with Es-2, 22.4 µM (active); with PA-1, 12.6 µM (active); in the test on SKOV3, 11.2 µM (active). The Potency entry in the test on HeLa and with JEG-3 was “inactive” each time.

For the compound `CCc1cccc(CC)c1NC(=O)N1Cc2[nH]nc(NC(=O)c3ccc(N4CCN(C)CC4)cc3)c2C1`, the Potency result with MKL-2, in the test on UISO, in the test with C33A, in the test on Es-2, with Hek293T and in the test on JEG-3 was “inactive” throughout. Further, the Potency entry in the test on OV90 and with SKOV3 was “inactive” throughout. Also, the Potency was 3.16 µM (active) in the test with HeLa and 12.6 µM (active) in the test with Tov-21-G.
